Screening data as filed in PubChem.
In the library only some 1.5% were active in any assay of this set; here they are far more common.
BRCT inh green: BRCA1 BRCT-phosphoprotein interaction inhibition; AID 875; 75,000 compounds, 0.05% hits; BRCA1 BRCT-phosphopeptide binding, green fluorescence polarization; Potency, µM (top dose mostly 76.9 µM), inactives show at the highest dose activity change, negative = inhibition, most hits filed as inhibitors;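 also: potency is read from the fitted curve at half-maximal effect; plate controls were peptide without protein for full effect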
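Fluorescence polarization: His-tagged BRCT (~35 kDa BRCA1 C-terminus, 250 nM) bound to 100 nM fluorescein-labeled phosphorylated 10-aa BACH1 peptide, pH 7.3 phosphate buffer with DTT and Tween 20. Compounds incubated 12 min at room temperature; inhibition read as lowered polarization.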
BRCT PPI red: BRCT-phosphoprotein interaction inhibition (red fluorophore); BRCT-phosphopeptide binding, red fluorescence polarization; Potency, µM (series often up to 76.9 µM), for inactives: at the highest dose activity change, negative = inhibition, most hits filed as inhibitors; P38398; 75,000 compounds, 0.03% hits; AID 892; also: % is scaled to controls: 0 for no effect and ±100 for the full control effect
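Rhodamine-labelled pBACH1 10-mer (100 nM) bound to BRCT domain (100 nM) at pH 7.3; compounds incubated 12 min room temperature, polarization read. Free peptide defines full inhibition; unlabelled decapeptide titrated as control.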
Casp7 inh: blocks human caspase-7 allosterically or competitively | Potency, µM (highest dose often 57.5 µM), without a hit: at the highest dose activity change, negative = inhibition, actives largely listed as inhibitors | P55210 | 75,000 compounds, 0.02% hits | AID 889 | recombinant caspase-7, Ac-DEVD-AFC fluorescence rate; active = well fitted inhibition curve with a large enough effect in the main read-out, with a control signal flat, not every such curve was filed as active; inconclusive = small, poorly fitted or top-dose-only effect, or a change in a side signal; also: potency is read from the fitted curve at half-maximal effect; % of control where 0% means no effect
15-hLO inh: 15-hLO (ALOX15) enzyme inhibition; P16050; 74,000 compounds, 1.4% hits; purified 15hLO-1, xylenol orange hydroperoxide absorbance; Potency, µM (top dose mostly 57.1 µM), for inactives: top-dose activity change, negative = inhibition, actives largely listed as inhibitors; AID 887; also: potency is read from the fitted curve at half-maximal effect; % is scaled to controls: 0 for no effect and ±100 for the full control effect; nearly all actives have a fitted effect of over 55% in size
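Compounds were preincubated 15 min at room temperature with 40 nM purified human enzyme (25 mM Hepes pH 7.5, 0.01% Triton X-100); 50 uM arachidonic acid reacted 6 min. Fe-xylenol orange detection, 30 min, absorbance ratio 573/405 nm.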
Caspase-1 inhib: caspase-1 (human) inhibition, allosteric or competitive; P29466; Caspase-1 enzyme, Ac-WEHD-AFC fluorogenic rate; Potency, µM (series often up to 57.5 µM), without a hit: top-dose activity change, negative = inhibition, most hits filed as inhibitors; 75,000 compounds, 0.03% hits; AID 900;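 also: potency is read from the fitted curve at half-maximal effect; plate controls were vehicle for no effect and no substrate for full effect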
USP2a inhib: USP2a (human) protease inhibition; Potency, µM (top dose mostly 38.3 µM), inactives show at the highest dose activity change, negative = inhibition, hits mostly inhibitors; AID 927; O75604; USP2a enzymatic assay, qHTS inhibition; 60,000 compounds, 0.1% hits; also: potency is read from the fitted curve at half-maximal effect; nearly all actives have a fitted effect of over 60% in size
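Inhibition is measured in a cell-free coupled assay with 20 nM USP2 core, 20 nM Ub-PLA2 and 20 uM NBD C6-HPC, 2.5 h incubation. Activity normalized to NEM control.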
An asterisk follows results filed as active; ? = inconclusive; . = not tested or not shown; [ ] = another dose, or the depositor's remark. Unless noted, calls follow the shape of the dose curve; as a rule, active = well fitted curve in the direction sought with a large enough effect; inconclusive = small, poorly fitted or top-dose-only effect, or another doubt; inactive = no such curve, though single readings can be large; an effect the other way counts as inactive or inconclusive.

SMILES	BRCT inh green	BRCT PPI red	Casp7 inh	15-hLO inh	Caspase-1 inhib	USP2a inhib
COc1ccc(C(C(=O)NC2CCCC2)N(C(=O)c2ccco2)c2ccc3c(c2)OCO3)cc1OC (configuration not stated)	-5%	-1%	1%	10%	-1%	.
COc1ccccc1NC(=O)N1CCN(c2cccc(C(F)(F)F)c2)CC1	-2%	-1%	-2%	40µM*	-1%	?
COc1ccccc1CNc1ncncc1-c1ccoc1	6%	-3%	-9%	10µM*	-1%	38%
COc1ccc(N2CSC3=C(C#N)C(c4cccs4)CC(=O)N3C2)cc1 (configuration not stated)	5%	-1%	-24%	?	?	26%
COc1cc(CN2CCC(C(=O)NC3CCCC3)CC2)cc(OC)c1O	0%	-2%	-1%	25µM*	2%	-16%
O=C(c1cc(-c2ccco2)nn1-c1cccc(Cl)c1)N1CCCCC1	3%	0%	-9%	7.9µM*	-4%	13%
N#CC1=C(N)Oc2n[nH]c(-c3cccs3)c2C1c1ccoc1 (configuration not stated)	1%	-4%	0%	10µM*	-1%	22%
Cc1ccc(NC(=O)COC(=O)c2ccc3c(c2)NC(=O)C2CCCN32)cc1 (configuration not stated)	3%	0%	-10%	-7%	-9%	32%
COc1cc(C2C(C#N)=C(N)Oc3cc(N(C)C)ccc32)cc2c1OCO2 (configuration not stated)	18%	-1%	-23%	25µM*	-20%	6%
CCn1c(N)c(C(=O)NCC2CCCO2)sc1=S (configuration not stated)	-3%	0%	1%	10µM*	-2%	5%
COc1cc(C(Nc2ccc3c(c2)OCO3)C(=O)NC2CCCCC2)cc(OC)c1OC (configuration not stated)	-2%	0%	2%	0.63µM*	-3%	25%
COc1ccc(N2CSC3=C(C#N)C(c4ccc(OC)c(OC)c4)CC(=O)N3C2)c(OC)c1 (configuration not stated)	23%	1%	?	4µM*	?	.
CCOC(=O)c1[nH]cc(-c2ccccc2)c1N1CCOCC1	0%	-1%	0%	25µM*	0%	3%
COc1ccc(CNc2ccnc(-c3c(C)noc3C)n2)c(OC)c1	0%	0%	-4%	25µM*	-4%	60%
N=c1c(S(=O)(=O)c2ccccc2)cc2c(=O)n3ccccc3nc2n1Cc1ccco1	3%	0%	?	-19%	.	20%
COC(=O)c1c(C(=O)OC)c2n(c1C)Cc1ccccc1C2	-5%	0%	-2%	7.9µM*	-2%	-6%
Cc1c(-c2ccc(F)cc2)nc(N)c(C#N)c1-c1ccco1	-1%	2%	-14%	-4%	-12%	9%
CCOC(=O)c1sc(N)c(C(=O)Nc2ccc(C)cc2C)c1C	-1%	0%	-3%	?	-6%	.
COc1ccc(NC(=O)N2CCCC3(CCN(C(C)=O)CC3)C2)cc1	-1%	0%	0%	2%	1%	-3%
O=C1C(=C2CCCCC2)SC(=S)N1Cc1ccco1	2%	2%	-2%	4µM*	-5%	49%[7.66 µM]
O=C(O)CCN1Cc2ccccc2C1=O	1%	1%	-23%	20µM*	-5%	-25%
CC(Oc1ccc(Br)cc1)C(=O)NCc1cccnc1 (configuration not stated)	-1%	0%	-2%	-10%	-2%	.
CN1CCN(Cc2c(O)ccc3occ(C(=O)c4ccccc4)c23)CC1	0%	1%	1%	-3%	-5%	9%
CC(C)OC(=O)CSc1nnc(-c2ccc(Cl)cc2Cl)o1	1%	0%	1%	-3%	1%	-6%
Cc1cc(O)c2c(c1)C(=O)c1cccc(O)c1C2=O	27%	41%	-7%	-25%[25.6 µM]	-3%	34%
SMILES	BRCT inh green	BRCT PPI red	Casp7 inh	15-hLO inh	Caspase-1 inhib	USP2a inhib
CC12C=C(/C=C/CCc3ccco3)C(C)(C1)C(CCc1ccco1)CC2=O (configuration not stated)	-1%[15.4 µM]	-3%[15.4 µM]	-2%[11.5 µM]	?	?	.
COc1cccc(-c2cncnc2NCc2cccnc2)c1	0%	0%	-3%	16µM*	-4%	25%
N#CC1=C2SCN(c3ccc(F)cc3)CN2C(=O)CC1c1cccc(F)c1 (configuration not stated)	-2%	0%	-4%	?	2%	.
CC[N+](CC)(CC)CCOc1ccc(/C=C\c2ccccc2)cc1	-2%	-2%	-1%	16µM*	1%	.
c1coc(-c2nc3ccccc3nc2-c2ccco2)c1	-3%	-3%	?	25µM*	.	20%
O=c1cc(-c2ccccc2)oc2ccccc12	2%	-3%	1%	-25%	-4%	.
COc1ccc(OC2C(O)COC2/C=C/C#Cc2ccc(F)cc2F)cc1 (configuration not stated)	0%[15.4 µM]	2%[15.4 µM]	-2%[11.5 µM]	-10%[11.4 µM]	-1%[11.5 µM]	.
O=C(c1ccccc1)c1ccc(N2CCOCC2)c(F)c1	7%	-1%	0%	32µM*	-4%	-7%
O=C(Nc1ccc(-c2nc3cccnc3s2)cc1)c1ccco1	1%	1%	-29%	25µM*	-11%	.
O=C(O)[C@@H]1CCCN1Cc1ccc2c(c1)OCO2	1%[15.4 µM]	-1%[15.4 µM]	3%[11.5 µM]	-12%[11.4 µM]	-1%[11.5 µM]	.
COC(=O)c1ccc2c(c1)NC(=O)C1CCCN21 (configuration not stated)	16%	0%	-11%	7.9µM*	-10%	.
O=c1[nH][nH]c(=S)c(=O)[nH]1	0%[15.4 µM]	1%[15.4 µM]	-1%[11.5 µM]	-23%[11.4 µM]	2%[11.5 µM]	.
CCCCOc1ccc(NC2=NC3(CCCCC3)N=C(N)N2)cc1	0%	-1%	1%	?	2%	7%
O=C(O)c1cc(S(=O)(=O)Nc2cccc(Cl)c2)ccc1O	1%	1%	1%	-6%	-4%	.
O=c1c2ccccc2sn1-c1ccc(S(=O)(=O)N2CCCC2)cc1	0%	0%	0%	0.1µM*	0%	0%
COCOc1ccc(Br)cc1C(=O)[C@H]1O[C@H]1c1cccc(OC)c1	-2%[15.4 µM]	0%[15.4 µM]	2%[11.5 µM]	15%[11.4 µM]	1%[11.5 µM]	.
Cc1cc(C)n2nc3nc(N4CCCCC4)nc(-c4ccco4)c3c2n1	-5%	-6%	-24%	16µM*	-8%	-5%
COc1ccc(NC2=NC3(CCCCC3)N=C(N)N2)cc1	-1%	0%	4%	25µM*	-1%	2%
